Test results: PubChem BioAssay (NCATS)
Inconclusive results are not listed. A call without a number means that no potency is given here. Active and inactive are the calls of the source. Calls follow the shape of the full dose curve.

Experiment: Cytotoxicity counterscreen for inhibitors of SARS-CoV-2 cell entry (AID 1645845); also: nearly all actives have a fitted effect of over 50% in size
Conditions: outcome: dose series up to 57.1 µM unless noted
Procedure, shortened: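 Counterscreen run in the same HEK293-ACE2 line as the pseudotyped-particle entry assay, without particles. Viability after 48 h at 37 C was read as ATP luminescence, scaled between cell-containing and cell-free wells.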
Potency is read from the fitted curve at half-maximal effect.

| Structure (SMILES) | Potency |
| --- | --- |
| CO[C@H]1/C=C/O[C@@]2(C)Oc3c(C)c(O)c4c(O)c(c(/C=N\N5CCN(C6CCCC6)CC5)c(O)c4c3C2=O)NC(=O)/C(C)=C\C=C\[C@H](C)[C@H](O)[C@@H](C)[C@@H](O)[C@@H](C)[C@H](OC(C)=O)[C@@H]1C | inactive |
| Cn1ncnc1[C@H]1c2n[nH]c(=O)c3cc(F)cc(c23)N[C@@H]1c1ccc(F)cc1 | inactive |
| CC(=O)N1c2ccc(-c3ccc(C(=O)O)cc3)cc2[C@H](Nc2ccc(Cl)cc2)C[C@@H]1C | inactive |
| Cc1cccc(-c2[nH]ncc2-c2ccc(F)c(-c3cnn(CCO)c3)c2)n1 | inactive |
| CC[C@H]1OC(=O)[C@H](C)C(=O)[C@H](C)[C@@H](O[C@H]2O[C@H](C)C[C@H](N(C)C)[C@H]2O)[C@](C)(OC)C[C@@H](C)C(=O)[C@H](C)[C@H]2N(CCCCn3cnc(-c4cccnc4)c3)C(=O)O[C@]12C | inactive |
| CO[C@H]1C[C@@H]2CC[C@@H](C)[C@@](O)(O2)C(=O)C(=O)N2CCCC[C@H]2C(=O)O[C@H]([C@H](C)C[C@@H]2CC[C@@H](OCCO)[C@H](OC)C2)CC(=O)[C@H](C)/C=C(/C)[C@@H](O)[C@@H](OC)C(=O)[C@H](C)C[C@H](C)/C=C\C=CC=C1C | inactive |
| CC[C@H](NC(=O)[C@H](C)NC)C(=O)N1C[C@@H](O)C[C@H]1Cc1c(-c2[nH]c3cc(F)ccc3c2C[C@@H]2C[C@H](O)CN2C(=O)[C@H](CC)NC(=O)[C@H](C)NC)[nH]c2cc(F)ccc12 | inactive |
| COc1cc(N2CCC(N(C)C)CC2)ccc1Nc1ncc(Cl)c(Nc2ccccc2P(C)(C)=O)n1 | 15.8 µM (active) |
| C[C@H](NC(=O)c1c(N)nn2cccnc12)c1cc2cccc(C#Cc3cnn(C)c3)c2c(=O)n1-c1ccccc1 | inactive |
| CC#CC(=O)N1CCC[C@H]1c1nc(-c2ccc(C(=O)Nc3ccccn3)cc2)c2c(N)nccn12 | inactive |
| CC(C)NCCCn1c(Sc2cc(Cl)cc(Cl)c2)nc2c(N)ncnc21 | inactive |
| O=C(Nc1ccc2[nH]nc(-c3ccncc3)c2c1)[C@@H]1CCN(CC(=O)N2CCN(c3ccc(-c4ncccn4)cc3)CC2)C1 | inactive |
| CNC(=O)c1ccccc1Nc1nc(Nc2ccc3c(c2OC)CCC[C@@H](N2CCN(CCO)CC2)C3)ncc1Cl | inactive |
| O=C(NO)C1(CS(=O)(=O)c2ccc(Oc3ccc(Cl)cc3)cc2)CCOCC1 | inactive |
| Cc1cc(F)c(C(=O)Nc2cccc(-c3nncn3C(C)C)n2)cc1-n1cnc(C2CC2)c1 | 31.6 µM (active) |
| C=C[C@H]1CN2CCC1C[C@@H]2C(O)c1ccnc2ccc(OC)cc12 (stereo not given in full) | inactive |
| COc1ccc2nc3n[nH]c(C)c3c(NCCOCCO)c2c1 | inactive |
| O=C(Nc1ccc(OC(F)(F)Cl)cc1)c1cnc(N2CC[C@@H](O)C2)c(-c2ccn[nH]2)c1 | inactive |
| Cc1sc2c(c1C)C(c1ccc(Cl)cc1)=N[C@@H](CC(=O)Nc1ccc(OCCOCCOCCOCCNc3cccc4c3C(=O)N(C3CCC(=O)NC3=O)C4=O)cc1)c1nnc(C)n1-2 (stereo not given in full) | inactive |
| O=C(NCc1cccc(O)c1)Nc1nc(-c2ccncc2)cs1 | inactive |

| Structure (SMILES) | Potency |
| --- | --- |
| O=C(O)[C@H](CC(=O)N1C[C@H]2CCCC[C@H]2C1)Cc1ccccc1 | inactive |
| COc1cc(N2CCC(N3CCN(C)CC3)CC2)ccc1Nc1ncnc(Nc2ccccc2S(=O)(=O)C(C)C)n1 | inactive |
| NC(=S)N/N=C/c1ncccc1N | inactive |
| CC/C(=C(/c1ccc(/C=C/C(=O)O)cc1)c1ccc2[nH]ncc2c1)c1ccc(F)cc1Cl | inactive |
| O=C(NNc1ccccc1)c1ccncc1 | inactive |
| Cc1cc(N2CCOCC2)ccc1Nc1nc(NC2CCCCC2)c2[nH]cnc2n1 | inactive |
| CN(Cc1ccccc1)C(=O)c1ccc(S(=O)(=O)Nc2ccccc2)cc1 | inactive |
| Nc1ncccc1-c1nc2ccc(-c3ccccc3)nc2n1-c1ccc(C2(N)CCC2)cc1 | 31.6 µM (active) |
| CC(=NNC(=O)c1cccc(S(=O)(=O)N2CCOCC2)c1)c1cc(Cl)ccc1O | inactive |
| CCC1CCCCN1C(=O)n1ncc(C(O)(c2ccccc2)c2ccccc2)n1 (stereo not given) | 11.2 µM (active) |
| Cc1ccc(NC(=O)Nc2cc(C(F)(F)F)ccc2F)cc1Nc1ccc2c(c1)NC(=O)/C2=C\c1ccc[nH]1 | inactive |
| COc1cccc(-c2c(C)n(Cc3c(F)cccc3C(F)(F)F)c(=O)n(C[C@H](NCCCC(=O)O)c3ccccc3)c2=O)c1F | inactive |
| CNS(=O)(=O)c1ccc2c(c1)/C(=C/c1[nH]c3c(c1CCCN1CCN(C)CC1)CCCC3)C(=O)N2 | inactive |
| CNC(=O)[C@@H](NC(=O)[C@H](CC(C)C)[C@H](O)C(=O)NO)C(C)(C)C | inactive |
| CNCCN(C)Cc1cn[nH]c1-c1ccc(OC2CC(OCCC3CCOCC3)C2)cc1 (stereo not given) | inactive |
| CC(=O)N1CCC(Nc2cc(C(=O)NC[C@H](O)CN3CCc4ccccc4C3)ncn2)CC1 | inactive |
| C[C@@H]1COCCN1c1cc(=O)n2c(n1)N(Cc1cncc(Cl)c1)[C@H](C(F)(F)F)CC2 | inactive |
| CC1(C)OCCn2c1nc1c(N3CCOCC3)nc(-c3cnc(N)nc3)nc12 | inactive |
| O=C(NOCCO)c1cc(CN2OCCCC2=O)c(F)c(F)c1Nc1ccc(I)cc1F | inactive |
| Cc1c(NC(=O)OCC2COCCN2)cn2ncnc(Nc3ccc4c(cnn4Cc4cccc(F)c4)c3)c12 (stereo not given) | inactive |

| Structure (SMILES) | Potency |
| --- | --- |
| Cc1cc(Nc2ncnc3ccc(NC4=NC(C)(C)CO4)cc23)ccc1Oc1ccn2ncnc2c1 | inactive |
| C[C@@H](Nc1ncnc2[nH]c(-c3ccc(O)cc3)cc12)c1ccccc1 | inactive |
| CN(C)c1cc(NC(=O)CNC(C)(C)C)c(O)c2c1C[C@H]1C[C@H]3[C@H](N(C)C)C(=O)C(C(N)=O)=C(O)[C@]3(O)C(=O)C1=C2O | inactive |
| Cc1ccc(-c2nn(C(C)(C)CNC(=O)c3ccncc3)c3ncnc(N)c23)cc1 | inactive |
| O=C(C1CC1)N1CC[C@@H](Cc2n[nH]c(=O)n2-c2ccc(-c3ccc4occc4c3)cc2)C1 | 4.47 µM (active) |
| Cc1cc(C)c(CNC(=O)c2cc(-c3ccc(CN4CCOCC4)cc3)cc3c2cnn3C2CCCC2)c(=O)[nH]1 | inactive |
| C=C1C(=O)O[C@@H]2[C@H]3C(C)=CC[C@@]34O[C@@]4(C)CC[C@@H]12 | inactive |
| C=CC(=O)Nc1cccc(Nc2nc(Nc3ccc(N4CCN(C(C)=O)CC4)cc3OC)ncc2C(F)(F)F)c1 | 31.6 µM (active) |
| C[C@H](Nc1ncnc2nc[nH]c12)c1cc2cccc(Cl)c2c(=O)n1-c1ccccc1 | inactive |
| COc1cc2c3c(n(CCCN4CCOCC4)c(=O)c2cc1OC)-c1cc2c(cc1C3=O)OCO2 | inactive |
| C[C@]12CC[C@H](O)CC1=CC[C@@H]1[C@@H]2CC[C@]2(C)C(c3cccnc3)=CC[C@@H]12 | inactive |
| COc1ncc(Nc2ncc([C@H](C)N3CCN(S(C)(=O)=O)CC3)cc2-c2nc(C)nc(N)n2)cc1F | inactive |
| CCOC(=O)C1=CCCCC1S(=O)(=O)Nc1ccc(F)cc1Cl (stereo not given) | inactive |
| NS(=O)(=O)c1ccc(NC(=S)N2CCN(C/C=C/c3ccccc3)CC2)cc1 | inactive |
| O=C(CCl)Nc1cccc(NC2=NS(=O)(=O)c3ccccc32)c1 | inactive |
| O=C(C[C@@H]1C/C=C\CCC(=O)O[C@H](c2ccccc2)CNC1=O)NCc1ccc(Cl)cc1 | inactive |
| COc1cc(N2CCC(N)CC2)ccc1Nc1ncc(Cl)c(-c2c[nH]c3ccccc23)n1 | 31.6 µM (active) |
| COc1ccc(CNC(=O)c2cc(-c3cncc(Cl)c3)cnc2-c2ccccn2)nc1OC | inactive |
| Cc1ccc(C(=O)Nc2ccc(CN3CCN(C)CC3)c(C(F)(F)F)c2)cc1C#Cc1cnc2[nH]ncc2c1 | 31.6 µM (active) |
| CN1CCN(CCCNc2ncc(Cl)c(-c3cc4c(C(=O)NC5CC5)cccc4s3)n2)CC1 | inactive |
